High-throughput results: PubChem, DiRusso Lab, Biochemistry Department, University of Nebraska
Chlamy TAG: inducers of triacylglycerol accumulation in Chlamydomonas reinhardtii algae. AID 1159537. actives 0.84% (n = 44,000). calls only at 10 µM (by protocol). Chlamydomonas reinhardtii TAG, Nile Red fluorescence, 72 h; call rule not given here;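 note: hits raise Nile Red signal meaning more stored TAG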
Starred values were filed as active, the others as inactive. Many of the other results were omitted from the sample, so hits are more common in it than they were.

What do the screens show for `OC(Cc1ccccc1)c1ccccc1` (centres undefined)?
Chlamy TAG: inactive

What do the screens show for `Nc1nnc(SC/C=C/c2ccccc2)s1`?
Chlamy TAG: inactive

What do the screens show for `Cc1[nH]nc(-c2ccc(O)c(O)c2O)c1Oc1ccccc1`?
Chlamy TAG: inactive

Results for CCOc1ccc(C(=O)Nc2cccc([N+](=O)[O-])c2)cc1Cl ?
Chlamy TAG: inactive

What do the screens show for `CCN1CCC(N2CCN(C=O)CC2)CC1`?
Chlamy TAG: inactive

Results for Cc1cc(N2CCOCC2)nc(NCc2ccccc2)n1 ?
Chlamy TAG: inactive

Results for COc1ccc(C(=O)Nc2cccc(Cl)c2)cc1I ?
Chlamy TAG: inactive

How did CCOc1ccc(OCCOCCN2CCOCC2)cc1 do in these assays?
Chlamy TAG: inactive

What do the screens show for `O=C(CCC1CCCCC1)NC1=NN(c2ccccc2)C(=O)C1`?
Chlamy TAG: inactive

Results for COc1cc2c(cc1OC)CN(Cc1ccc(F)cc1)CC2 ?
Chlamy TAG: active

Results for O=C(N/C(=C/c1ccc(Cl)cc1)C(=O)N1CCOCC1)c1ccco1 ?
Chlamy TAG: inactive

How did COc1cc(CN2CCN(Cc3ccc([N+](=O)[O-])cc3)CC2)cc(OC)c1 do in these assays?
Chlamy TAG: active

Results for COc1cc(CN2CCN(c3cccc(Cl)c3)CC2)cc(OC)c1O ?
Chlamy TAG: inactive

Results for CC1CCCCN1S(=O)(=O)c1ccc(C(=O)Nc2ccc([N+](=O)[O-])cc2)cc1 (centres undefined) ?
Chlamy TAG: inactive

Results for COc1ccc(CN2CCN(Cc3ccc([N+](=O)[O-])cc3)CC2)cc1OC ?
Chlamy TAG: active

How did COc1cccc(N(C(C)=O)C2=C(NC3CCCCC3)C(=O)c3ccccc3C2=O)c1 do in these assays?
Chlamy TAG: inactive

How did NC(=O)C1CCN(C(=O)c2ccc(CN3CCc4ccccc4C3)cc2)CC1 do in these assays?
Chlamy TAG: inactive

What do the screens show for `CCC(C)Nc1nc(C)nc2c1sc1nc3c(cc12)COC(C)(C)C3` (centres undefined)?
Chlamy TAG: inactive

What do the screens show for `Clc1ccc(OCCCCN2CCCC2)c(Br)c1`?
Chlamy TAG: active

What do the screens show for `COc1cccc(C(=O)Nc2ccc3oc(-c4ccncc4)nc3c2)c1`?
Chlamy TAG: active

How did c1coc(CN2CCN(Cc3ccncc3)CC2)c1 do in these assays?
Chlamy TAG: inactive

Results for COc1ccccc1NC(=O)c1occc1C ?
Chlamy TAG: inactive

Results for CCC(C)c1ccccc1OCCCN1CCOCC1 (centres undefined) ?
Chlamy TAG: active

What do the screens show for `COc1cc([N+](=O)[O-])ccc1NC(=O)c1ccccc1F`?
Chlamy TAG: inactive

How did Cc1ccc(C(=O)Cn2c(=N)n(CCN3CCCCC3)c3ccccc32)cc1 do in these assays?
Chlamy TAG: inactive

How did COc1ccccc1N1CCN(C(=O)Nc2ccccc2Cl)CC1 do in these assays?
Chlamy TAG: inactive

What do the screens show for `CN(Cc1ccc([N+](=O)[O-])cc1)C1CCCCC1`?
Chlamy TAG: active

How did CC(C)(C)c1cc(Br)cc(C=O)c1O do in these assays?
Chlamy TAG: inactive

How did CC12c3ccccc3C(c3ccccc31)C1C(=O)NNC(=O)C12 (centres undefined) do in these assays?
Chlamy TAG: inactive

What do the screens show for `O=C(COc1ccc(Cl)cc1Cl)Nc1nccs1`?
Chlamy TAG: inactive

Results for CC1CCCN(C2CCN(S(=O)(=O)c3ccc(F)cc3)CC2)C1 (centres undefined) ?
Chlamy TAG: active

What do the screens show for `COc1cccc(OC)c1OCCCN1CCCC1`?
Chlamy TAG: inactive

How did Brc1ccccc1OCCCCN1CCCCC1 do in these assays?
Chlamy TAG: inactive

What do the screens show for `Cc1cc(-c2ccc(NC(=O)c3ccco3)c(C)c2)ccc1NC(=O)c1ccco1`?
Chlamy TAG: inactive

Results for CC1CCCN(C2CCN(Cc3ccccc3)CC2)C1 (centres undefined) ?
Chlamy TAG: inactive

How did O=[N+]([O-])c1ccccc1S(=O)(=O)N1CCN(c2ccc(F)cc2)CC1 do in these assays?
Chlamy TAG: inactive

Results for O=[N+]([O-])c1ccc(CN2CCC(N3CCCCC3)CC2)cc1 ?
Chlamy TAG: inactive

What do the screens show for `C=CCc1ccccc1OCCCCN1CCOCC1`?
Chlamy TAG: inactive

How did Cc1ccc(NC(=O)c2ccc([N+](=O)[O-])c(C)c2)c(Br)c1 do in these assays?
Chlamy TAG: inactive

What do the screens show for `NNC(=O)c1cc(-c2ccc(Br)cc2)n[nH]1`?
Chlamy TAG: inactive

How did CCC(C)c1ccc(NC(=O)c2ccc([N+](=O)[O-])cc2Cl)cc1 (centres undefined) do in these assays?
Chlamy TAG: inactive

Results for O=C(Nc1ccc(NC(=O)c2ccc(Cl)cc2Cl)c(Cl)c1)c1cccc([N+](=O)[O-])c1 ?
Chlamy TAG: inactive

How did Cc1ccc(CN2CCC(C(=O)N3CCN(Cc4ccc5c(c4)OCO5)CC3)CC2)o1 do in these assays?
Chlamy TAG: inactive

How did O=[N+]([O-])c1ccc(CN2CCN(C3CCCC3)CC2)cc1 do in these assays?
Chlamy TAG: active

Results for COc1ccc(OCC(O)Cn2cnc3cc(C)c(C)cc32)cc1 (centres undefined) ?
Chlamy TAG: inactive

What do the screens show for `Cc1ccc2nc(NC(=O)C3CC3)sc2c1`?
Chlamy TAG: active

What do the screens show for `Cc1ccc(OCCCn2ccnc2)c([N+](=O)[O-])c1`?
Chlamy TAG: inactive

Results for CCC(CC)NC(=O)N1CCOCC1 ?
Chlamy TAG: inactive

Results for C=CCc1ccccc1OCC(O)CN1C(=O)NC(C)(C)C1=O (centres undefined) ?
Chlamy TAG: inactive

How did O=C1C(=O)N(Cc2ccc(F)cc2)c2ccc(Br)cc21 do in these assays?
Chlamy TAG: inactive

What do the screens show for `O=C(Nc1ccc(Br)cc1F)c1c(F)c(F)c(F)c(F)c1F`?
Chlamy TAG: inactive

How did COc1ccc(N2CCN(Cc3cccnc3)CC2)cc1 do in these assays?
Chlamy TAG: inactive

How did Cc1cccc(-c2noc(COc3ccc(Br)cc3)n2)c1 do in these assays?
Chlamy TAG: active

What do the screens show for `N#CSCC(=O)c1ccccc1`?
Chlamy TAG: inactive

Results for O=C(Nc1ccccc1F)[C@@H]1C2C=CC(C2)[C@@H]1C(=O)O (some centres undefined) ?
Chlamy TAG: inactive

What do the screens show for `O=C(CN1CCCCC1)Nc1ncc(Cc2ccc(F)cc2)s1`?
Chlamy TAG: active

How did Cc1cc(=O)[nH]c(N2CCOCC2)n1 do in these assays?
Chlamy TAG: inactive

How did O=C(Nc1ccccc1C(=O)N1CCN(CCO)CC1)c1ccc(Cl)cc1Cl do in these assays?
Chlamy TAG: inactive

What do the screens show for `Cc1ccc(CNC(=O)C(=O)NCc2ccccc2Cl)cc1`?
Chlamy TAG: inactive

How did O=C(C1CCN(Cc2ccccc2O)CC1)N(CCO)Cc1ccccc1 do in these assays?
Chlamy TAG: inactive

What do the screens show for `CC1CCCN(CCCOc2ccc([N+](=O)[O-])cc2)C1` (centres undefined)?
Chlamy TAG: inactive

Results for COc1cc(C(=O)Nc2nc3c(s2)CCCC3)cc(OC)c1OC ?
Chlamy TAG: active
